Among the data in PubChem BioAssay are composite z-score and z-score values, retold here.

Active and inactive are the calls of the source.

Test [1] in a line: small molecules captured by biotinylated probe aFSTL3 – biochemical, small-molecule microarray, fluorescence 635/667, stem cell growth factor project, primary screen (AID 1064).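 Note: measures binding of the biotinylated anti-FSTL3 antibody to printed compounds.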 The note with it: higher = more signal.
Test [2] in a line: binders from COS7 lysate, DM2A8 probe, primary screen, torsin A project, cell lysate, small-molecule microarray, fluorescence 635/667 (AID 1065). The settings on record: higher = more signal, COS7 lysate expressing mutant human TOR1A.
Test [3] is described as follows: small molecules captured by biotinylated probe aFGF2 – biochemical, small-molecule microarray, fluorescence 635/667, stem cell growth factor project, primary screen (AID 1067).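 Note: measures binding of biotinylated aFGF2 protein to printed compounds on slides; z-score merges feature fluorescence and signal-to-noise across triplicate slides.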 The settings on record: higher = more signal.
Test [4] can be described thus: small molecules captured by biotinylated probe aFGF10 – biochemical, small-molecule microarray, fluorescence 635/667, stem cell growth factor project, primary screen (AID 1071).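 Note: score merges 667 nm spot intensity and signal to noise from triplicate slides.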 The settings on record: higher = more signal.
Test [5] concerns the target Neurogenic locus notch homolog protein 2 (Homo sapiens) (UniProt Q04721). Kind of test: small molecules binding Notch2 protein – biochemical, small-molecule microarray, 635 nm fluorescence, stem cell growth factors, primary screen (AID 1073). The settings on record: higher = more signal.
For test [6], the target named is Pro-neuregulin-1, membrane-bound isoform (Homo sapiens) (UniProt Q02297). Kind of test: small molecules binding neuregulin-1 protein – biochemical, small-molecule microarray, fluorescence 635/667, psychiatric disease protein project, primary screen (AID 1075).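 Note: score combines 667 nm spot fluorescence with signal to noise.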 The settings on record: NRG1 binding, 635 nm fluorescence, higher = more signal.
The subject of test [7] is Neuregulin-1 EGF-like domain. Kind of test: small molecules binding NRG1 EGF domain – biochemical, small-molecule microarray, 635 nm fluorescence, primary screen (AID 1081).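 Note: binding of the protein to compounds printed on small-molecule microarray slides.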 The note with it: higher = more signal.
Test [8] can be described thus: FRG1 expression reporter modulators in myotubes – cell-based, C2C12 myotubes, firefly/Renilla luciferase, luminescence, FRG1 inhibition for FSHD, primary screen (AID 1084). The settings on record: FRG1 promoter luciferase, higher = more signal, called active from +8 up or from −8 down.
Test [9] in a line: small molecules captured by biotinylated probe aFST – biochemical, small-molecule microarray, fluorescence 635/667, stem cell growth factor project, primary screen (AID 1086).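 Note: score merges 667 nm fluorescence with signal-to-noise of each printed compound spot.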 The note with it: higher = more signal.
The nature of test [10]: binders of probe aHhip on microarray, primary screen, stem cell growth factor project, biochemical, small-molecule microarray, fluorescence 635/667 (AID 1087).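 Note: score merges spot fluorescence at 667nm with spot signal to noise ratio.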 The settings on record: higher = more signal.
The test system of test [11] is PRMT1 (protein arginine N-methyltransferase 1). Kind of test: small molecules binding arginine methyltransferase PRMT1 – biochemical, small-molecule microarray, 635 nm fluorescence, primary screen (AID 1088).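 Note: binding of Prmt1 protein to compounds spotted on small-molecule microarray slides.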 The settings on record: higher = more signal.
The nature of test [12]: growth effects on S. cerevisiae YJM789 – YJM789 clinical isolate, OD600, 24 h, basal, primary screen (AID 1089).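 Note: growth of clinical yeast isolate S. cerevisiae YJM 789 seeded 1000 cells per well; test concentration not given here.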 The settings on record: higher = more signal, called active from +8 up or from −8 down.
A short description of test [13]: S. pombe growth modifiers, basal conditions – strain 972, OD600, 24 h, no modulator, primary screen (AID 1090).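 Note: basal condition with compound alone and no growth modifier present; test concentration not given here.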 The note with it: S. pombe 972 growth, higher = more signal, called active from +8 up or from −8 down.
A short description of test [14]: budding yeast growth modifiers under rapamycin – strain BY4716, OD600, 96 h, primary screen (AID 1091). Note: test concentration not given here. The note with it: S. cerevisiae BY4716 + rapamycin, higher = more signal, called active from +8 up or from −8 down.
The target of test [15] is Torsin-1A-interacting protein 2 (Homo sapiens) (UniProt Q8NFQ8). Kind of test: small molecules binding lysate-expressed LULL1 – cell lysate, human LULL1 lysate, 635/667 nm fluorescence, primary screen (AID 1092).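 Note: probe is lysate of COS7 cells overexpressing human LULL1; score merges per-feature 667 nm fluorescence with signal-to-noise.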 The note with it: small-molecule microarray, hLULL1 lysate binding, 635 nm fluorescence; higher = more signal.
The nature of test [16]: optical density change of DRC41 E. coli – strain DRC41, OD650, 24 h, E. coli filamentation project, primary screen (AID 1093).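 Note: MC1000 strain lacking acrAB efflux and sulA so SOS filamentation is blocked; test concentration not given here.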 The note with it: E. coli DRC41 growth, higher = more signal, called active from +8 up or from −8 down.
Test [17] can be described thus: probe aLefty2 binding to arrayed compounds – biochemical, biotinylated probe, 635/667 nm fluorescence, primary screen (AID 1094).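 Note: score merges spot fluorescence near 667 nm with spot signal-to-noise ratio.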 The note with it: small-molecule microarray, higher = more signal.
Test [18] concerns Noggin (protein binding on small-molecule microarray). In words: small molecules binding Noggin protein – biochemical, 635/667 nm fluorescence, primary screen (AID 1095).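 Note: score merges 667 nm feature fluorescence with signal to noise over triplicate slides.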 The settings on record: 635 nm fluorescence, higher = more signal.
For test [19], the target named is Neurogenic locus notch homolog protein 3 (Homo sapiens) (UniProt Q9UM47). In words: small molecules binding NOTCH3 protein – biochemical, 635/667 nm fluorescence, primary screen (AID 1096). The settings on record: small-molecule microarray, 635 nm fluorescence, higher = more signal.
The nature of test [20]: probe aEGFR binding to arrayed compounds – biochemical, biotinylated probe, 635/667 nm fluorescence, primary screen (AID 1097).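 Note: probe is a biotinylated anti-EGFR antibody binding compounds printed on slides; score combines fluorescence near 667 nm and signal to noise of each spot.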 The settings on record: small-molecule microarray, higher = more signal.

Sequence of Neurogenic locus notch homolog protein 3 (Homo sapiens) (Q9UM47 whole entry, looked up): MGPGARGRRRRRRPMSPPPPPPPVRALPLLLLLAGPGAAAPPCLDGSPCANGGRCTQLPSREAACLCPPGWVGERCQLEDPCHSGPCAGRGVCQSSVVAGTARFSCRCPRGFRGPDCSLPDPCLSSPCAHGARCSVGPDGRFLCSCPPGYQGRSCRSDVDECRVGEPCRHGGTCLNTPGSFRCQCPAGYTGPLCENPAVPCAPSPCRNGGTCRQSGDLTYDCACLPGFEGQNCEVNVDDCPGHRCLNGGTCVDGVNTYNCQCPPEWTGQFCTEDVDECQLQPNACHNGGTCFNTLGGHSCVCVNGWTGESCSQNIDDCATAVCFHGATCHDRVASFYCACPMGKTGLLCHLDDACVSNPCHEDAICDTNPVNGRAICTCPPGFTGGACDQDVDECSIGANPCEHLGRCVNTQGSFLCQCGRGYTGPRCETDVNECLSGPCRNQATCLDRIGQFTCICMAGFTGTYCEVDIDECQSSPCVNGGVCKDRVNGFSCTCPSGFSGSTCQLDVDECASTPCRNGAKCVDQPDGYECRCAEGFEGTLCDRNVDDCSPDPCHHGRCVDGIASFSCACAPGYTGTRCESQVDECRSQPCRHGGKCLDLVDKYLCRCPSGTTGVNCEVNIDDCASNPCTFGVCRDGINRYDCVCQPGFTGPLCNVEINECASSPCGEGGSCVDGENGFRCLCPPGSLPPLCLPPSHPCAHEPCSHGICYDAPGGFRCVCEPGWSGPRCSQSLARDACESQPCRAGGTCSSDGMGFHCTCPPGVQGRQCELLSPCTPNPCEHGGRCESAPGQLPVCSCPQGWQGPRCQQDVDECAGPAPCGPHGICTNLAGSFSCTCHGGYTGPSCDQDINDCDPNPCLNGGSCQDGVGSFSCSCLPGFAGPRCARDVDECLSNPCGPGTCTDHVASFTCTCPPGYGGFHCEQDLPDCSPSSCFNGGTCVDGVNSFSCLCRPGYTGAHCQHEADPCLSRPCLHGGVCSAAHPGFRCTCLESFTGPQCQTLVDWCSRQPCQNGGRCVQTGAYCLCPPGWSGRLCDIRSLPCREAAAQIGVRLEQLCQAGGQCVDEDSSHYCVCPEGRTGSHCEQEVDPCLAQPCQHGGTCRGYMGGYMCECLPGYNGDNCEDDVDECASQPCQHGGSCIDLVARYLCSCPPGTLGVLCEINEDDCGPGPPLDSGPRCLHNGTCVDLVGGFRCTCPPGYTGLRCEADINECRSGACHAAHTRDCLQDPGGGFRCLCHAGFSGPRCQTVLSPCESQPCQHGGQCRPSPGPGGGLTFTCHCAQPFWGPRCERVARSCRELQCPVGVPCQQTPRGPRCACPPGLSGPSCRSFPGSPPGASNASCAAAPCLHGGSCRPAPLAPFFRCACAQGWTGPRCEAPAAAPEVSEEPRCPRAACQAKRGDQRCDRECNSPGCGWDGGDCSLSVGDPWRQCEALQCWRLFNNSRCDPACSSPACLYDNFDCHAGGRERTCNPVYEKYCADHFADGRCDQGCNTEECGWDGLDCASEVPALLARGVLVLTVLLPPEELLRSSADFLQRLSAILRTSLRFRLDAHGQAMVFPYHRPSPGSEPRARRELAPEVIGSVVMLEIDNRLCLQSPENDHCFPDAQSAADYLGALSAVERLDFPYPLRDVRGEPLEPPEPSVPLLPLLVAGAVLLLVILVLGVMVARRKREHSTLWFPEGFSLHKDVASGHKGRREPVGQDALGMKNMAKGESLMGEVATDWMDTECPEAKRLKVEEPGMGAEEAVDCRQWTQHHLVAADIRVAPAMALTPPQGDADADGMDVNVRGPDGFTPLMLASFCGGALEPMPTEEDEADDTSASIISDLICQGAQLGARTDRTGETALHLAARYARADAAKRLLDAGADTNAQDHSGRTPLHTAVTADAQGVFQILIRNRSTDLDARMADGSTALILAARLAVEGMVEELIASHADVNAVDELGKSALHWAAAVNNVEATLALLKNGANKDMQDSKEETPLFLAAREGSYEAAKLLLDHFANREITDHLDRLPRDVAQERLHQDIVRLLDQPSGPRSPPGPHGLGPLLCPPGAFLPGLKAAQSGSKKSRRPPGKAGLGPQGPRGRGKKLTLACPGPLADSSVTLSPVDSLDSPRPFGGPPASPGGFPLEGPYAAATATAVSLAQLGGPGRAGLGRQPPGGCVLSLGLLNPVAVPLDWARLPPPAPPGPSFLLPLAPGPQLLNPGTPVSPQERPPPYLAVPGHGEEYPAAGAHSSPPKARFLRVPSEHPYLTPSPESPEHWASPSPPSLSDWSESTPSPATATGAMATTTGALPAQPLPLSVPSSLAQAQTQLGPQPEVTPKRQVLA
Sequence of Neurogenic locus notch homolog protein 2 (Homo sapiens) (Q04721 whole entry, looked up, canonical isoform): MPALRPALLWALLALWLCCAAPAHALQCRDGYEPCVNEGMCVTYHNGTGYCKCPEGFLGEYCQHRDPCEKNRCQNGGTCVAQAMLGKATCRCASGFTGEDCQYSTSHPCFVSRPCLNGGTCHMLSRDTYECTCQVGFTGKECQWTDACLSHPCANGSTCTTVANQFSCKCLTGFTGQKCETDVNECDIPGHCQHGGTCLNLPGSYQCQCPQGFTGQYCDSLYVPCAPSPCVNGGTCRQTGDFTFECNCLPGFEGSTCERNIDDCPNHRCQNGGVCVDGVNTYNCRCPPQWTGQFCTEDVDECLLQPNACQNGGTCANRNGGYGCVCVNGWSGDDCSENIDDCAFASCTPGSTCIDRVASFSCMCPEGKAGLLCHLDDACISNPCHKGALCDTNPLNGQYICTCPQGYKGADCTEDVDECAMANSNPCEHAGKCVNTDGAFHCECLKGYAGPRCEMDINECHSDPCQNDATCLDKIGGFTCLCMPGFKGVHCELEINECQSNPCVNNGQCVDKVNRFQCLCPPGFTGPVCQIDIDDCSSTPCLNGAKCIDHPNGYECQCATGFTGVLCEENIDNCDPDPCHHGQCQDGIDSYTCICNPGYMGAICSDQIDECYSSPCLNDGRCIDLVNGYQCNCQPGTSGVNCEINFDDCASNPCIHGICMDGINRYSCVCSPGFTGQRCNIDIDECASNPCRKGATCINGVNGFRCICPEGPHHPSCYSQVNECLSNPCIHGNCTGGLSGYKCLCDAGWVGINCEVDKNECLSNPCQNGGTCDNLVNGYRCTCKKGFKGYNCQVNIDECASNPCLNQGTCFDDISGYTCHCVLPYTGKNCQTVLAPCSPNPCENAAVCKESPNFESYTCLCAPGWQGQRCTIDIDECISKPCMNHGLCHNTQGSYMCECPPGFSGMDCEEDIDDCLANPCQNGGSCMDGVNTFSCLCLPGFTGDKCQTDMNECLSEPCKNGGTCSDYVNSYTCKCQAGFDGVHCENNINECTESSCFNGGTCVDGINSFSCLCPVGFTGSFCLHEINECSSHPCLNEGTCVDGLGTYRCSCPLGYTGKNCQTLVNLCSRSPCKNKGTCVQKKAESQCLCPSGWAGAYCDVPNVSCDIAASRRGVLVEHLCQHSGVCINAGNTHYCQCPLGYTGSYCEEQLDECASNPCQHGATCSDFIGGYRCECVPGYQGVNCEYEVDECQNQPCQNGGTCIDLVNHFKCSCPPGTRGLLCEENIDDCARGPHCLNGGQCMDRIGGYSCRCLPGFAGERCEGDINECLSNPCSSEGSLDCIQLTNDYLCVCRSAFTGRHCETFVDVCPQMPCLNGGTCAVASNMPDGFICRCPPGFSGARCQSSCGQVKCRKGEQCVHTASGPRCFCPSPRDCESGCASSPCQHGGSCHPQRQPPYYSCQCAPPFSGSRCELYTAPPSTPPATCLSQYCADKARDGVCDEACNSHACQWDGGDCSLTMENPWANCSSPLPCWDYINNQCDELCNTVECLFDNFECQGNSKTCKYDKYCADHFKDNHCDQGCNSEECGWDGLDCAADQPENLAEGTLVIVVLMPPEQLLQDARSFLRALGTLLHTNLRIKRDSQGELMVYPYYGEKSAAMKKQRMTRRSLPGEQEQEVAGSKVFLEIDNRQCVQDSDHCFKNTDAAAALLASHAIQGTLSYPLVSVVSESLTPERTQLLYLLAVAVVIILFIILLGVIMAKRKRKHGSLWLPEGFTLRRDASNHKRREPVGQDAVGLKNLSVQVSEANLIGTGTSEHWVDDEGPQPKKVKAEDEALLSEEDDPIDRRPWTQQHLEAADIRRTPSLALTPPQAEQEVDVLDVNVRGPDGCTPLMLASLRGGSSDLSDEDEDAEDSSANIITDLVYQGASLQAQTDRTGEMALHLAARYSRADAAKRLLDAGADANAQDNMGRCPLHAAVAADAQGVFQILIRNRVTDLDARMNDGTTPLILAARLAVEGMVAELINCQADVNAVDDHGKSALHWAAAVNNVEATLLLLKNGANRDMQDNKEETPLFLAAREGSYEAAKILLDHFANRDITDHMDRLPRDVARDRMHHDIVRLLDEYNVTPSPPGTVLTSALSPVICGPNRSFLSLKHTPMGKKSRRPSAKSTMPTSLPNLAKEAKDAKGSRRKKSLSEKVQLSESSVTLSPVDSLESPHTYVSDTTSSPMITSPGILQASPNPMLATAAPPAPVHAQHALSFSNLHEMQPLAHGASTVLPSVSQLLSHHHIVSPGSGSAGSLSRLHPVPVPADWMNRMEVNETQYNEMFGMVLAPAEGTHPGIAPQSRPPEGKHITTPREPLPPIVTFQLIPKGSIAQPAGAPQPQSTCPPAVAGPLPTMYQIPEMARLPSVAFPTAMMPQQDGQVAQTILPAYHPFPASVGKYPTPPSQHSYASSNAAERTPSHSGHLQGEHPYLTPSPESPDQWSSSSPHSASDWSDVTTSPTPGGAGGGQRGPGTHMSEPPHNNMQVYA

With `CCOC(=O)[C@H](Cc1ccccc1)NC(=O)CCC1CC(OC(=O)NCc2cccc3ccccc23)CC2(CCCC(COC(=O)NCC3CCCCC3)O2)O1` (stereo not given in full), the composite z-score in test [1] was -0.421; in test [2] it was 0.979; in test [3], -0.154; in [4], 0.183; in test [5], 0.595; in [6] it was 0.619. Also, the composite z-score in test [7] is 0.994; in [9], 0.253; in test [10] it was 0.102; in test [11], 1.41; in [15], 1.4; in [17], -0.117. The composite z-score in [18] is 0.926; in [19], 1.14; in test [20], -0.0381. Further, the z-score is 0.0184 (inactive) in test [8]; -0.617 (inactive) in [12]; -0.174 (inactive) in [13]; -0.445 (inactive) in test [14]; -0.448 (inactive) in test [16].

On to `C[C@@H]1C=CCC(=O)OC[C@H](C)C(=O)N[C@@H](Cc2ccccc2)C(=O)OC1`, for which the composite z-score was -0.553 in [1]; 1.31 in test [2]; -0.245 in test [3]; 0.294 in test [4]; 0.443 in test [5]; -0.302 in [6]. Further, the composite z-score in test [7] is 0.422; in test [9], 0.0347; in [10] it was 0.605; in test [11] it was -0.431; in test [15] it was 0.146; in test [17], -0.192. The composite z-score in [18] was 0.79; in test [19], -0.019; in [20], -0.0513. The z-score in test [8] was -0.514 (inactive); in [12] it was 0.214 (inactive); in test [13] it was -1.06 (inactive); in [14], -0.0603 (inactive); in test [16], -0.234 (inactive).

Turning to `COC(=O)[C@H](Cc1ccccc1)NC(=O)[C@@H](C)CO`, the composite z-score was 0.503 in test [1]; 0.482 in test [2]; -0.0105 in test [3]; 0.417 in test [4]; 0.458 in test [5]; -0.35 in test [6]. The composite z-score is 0.867 in test [7]; 0.53 in test [9]; -0.0672 in test [10]; 1.41 in [11]; 0.738 in test [15]; 0.0498 in [17]. Further, the composite z-score in test [18] came out at 0.441; in [19] it was 0.588; in test [20] it was 0.169. Further, the z-score was 0.313 (inactive) in test [8]; -0.152 (inactive) in test [12]; -0.187 (inactive) in test [13]; 0.22 (inactive) in [14]; -0.503 (inactive) in test [16].

With `C=CC[C@@H]1C=C[C@H](ON=C(C)CCN2CCCCc3nc(C)c(C)cc32)[C@@H](CO)O1`, the composite z-score in test [1] is 0.407; in test [2], 1.57; in test [3], -0.0704; in [4], 0.129; in test [5], 0.145; in test [6], 0.37. Also, the composite z-score was 0.899 in [7]; 0.238 in test [9]; 0.0053 in test [10]; 1.47 in test [11]; 1.77 in test [15]; -0.0769 in test [17]. Moreover, the composite z-score in test [18] worked out at 1.21; in [19] it was 0.67; in [20] it was 0.044. Also, the z-score in test [8] is 0.389 (inactive); in test [12], -1.19 (inactive); in [13], 0.805 (inactive); in test [14], -0.508 (inactive); in [16], -0.0376 (inactive).

Take `CC(C)=CCCC(C)=CCON=C1[C@H]2CCn3c(=O)n(-c4ccccc4)c(=O)n3[C@H]2[C@H](O)[C@@H]2O[C@H]12`: the composite z-score in test [1] is -0.279; in test [2], 0.207; in test [3], 0.0243; in test [4], 0.0859; in test [5] it was 0.934; in test [6] it was 0.634. For the same compound, the composite z-score in test [7] was 0.994; in test [9], 0.516; in test [10], -0.0645; in test [11], 1.56; in [15] it was 2.36; in test [17] it was 0.207. The composite z-score in test [18] is 0.59; in test [19], 1.07; in test [20] it was -0.0211. Also, the z-score in test [8] is -1.52 (inactive); in test [12], -0.504 (inactive); in test [13], -5.66 (inactive); in test [14] it was -0.784 (inactive); in [16], -1.1 (inactive).
